Rows were chosen to be rich in hits. Some 0.87% of all compounds tested hit in one or more screens of this group.
FEN1 inh – qHTS Assay for the Inhibitors of Human Flap endonuclease 1 (FEN1); Potency, µM (doses to about 114 µM), without a hit: top-dose activity change, negative = inhibition, usual class: inhibitors; P39748; AID 588795, 2011; actives 0.35% (n = 390,000); Recombinant FEN1 flap cleavage, fluorescence, 15 min; also: nearly all actives have a fitted effect of over 65% in size
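In this screen, 50 nM flap DNA substrate was added to 10 nM FEN1 pretreated with compound for 15 min at room temperature; cleavage was followed with reads at 0 and 15 min, and Hill fitting gave concentration–response parameters.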
WRN inhibitor – qHTS for Inhibitors of WRN Helicase | Potency, µM (series often up to 114 µM), for inactives: at the highest dose activity change, negative = inhibition, actives largely listed as inhibitors | Bifunctional 3'-5' exonuclease/ATP-dependent helicase WRN (Homo sapiens), Q14191 | WRN helicase unwinding, fluorescent forked duplex, kinetic | actives 0.46% (n = 360,000) | AID 651768, 2012; also: nearly all actives have a fitted effect of over 55% in size
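Enzyme (20 nM final) and test compound sit together 15 min at room temperature before substrate addition. Substrate is a single-forked duplex oligonucleotide (100 nM) labelled with fluorophore and quencher, with 2 mM ATP; helicase unwinding raises red fluorescence, read kinetically.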
BLM inh – qHTS Assay for Inhibitors of Bloom's syndrome helicase (BLM); Potency, µM (series often up to 56.1 µM), without a hit: at the highest dose activity change, negative = inhibition, most hits filed as inhibitors; actives 0.2% (n = 350,000); recombinant BLM DNA unwinding, fluorescence dequenching; RecQ-like DNA helicase BLM (Homo sapiens), P54132;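 also: plate controls were vehicle for no effect and no enzyme for full effect; nearly all actives have a fitted effect of over 35% in size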
RECQ1 helicase – qHTS Assay for Inhibitors of RecQ-Like Dna Helicase 1 (RECQ1); RECQ1 DNA unwinding, red fluorescence kinetic read; AID 2549, 2010; Potency, µM (titrated, usually from 57.3 µM), for inactives: top-dose activity, negative = inhibition, actives largely listed as inhibitors; actives 0.54% (n = 240,000); ATP-dependent DNA helicase Q1 (Homo sapiens), P46063;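 also: plate controls were vehicle for no effect and no enzyme for full effect; nearly all actives have a fitted effect of over 30% in size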
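RECQ1T1 50 nM; forked duplex (20 bp + 30-nt ss tails) 200 nM, ATP 2 mM final; pH 8.0, 2 mM MgCl2, 2.5 ug/ml poly(dI-dC); 15 min compound preincubation; discontinuous kinetic read over 2 h at RT.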
APE1 inh – qHTS Assay for Inhibitors of the Human Apurinic/apyrimidinic Endonuclease 1 (APE1) | recombinant APE1, TAMRA/BHQ-2 abasic DNA cleavage fluorescence | Potency, µM (doses to about 65.8 µM), for inactives: top-dose activity change, negative = inhibition, most hits filed as inhibitors | actives 0.35% (n = 350,000);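 also: plate controls were vehicle for no effect and reference inhibitor for full effect; nearly all actives have a fitted effect of over 55% in size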
Target sequence (P27695 whole entry, looked up): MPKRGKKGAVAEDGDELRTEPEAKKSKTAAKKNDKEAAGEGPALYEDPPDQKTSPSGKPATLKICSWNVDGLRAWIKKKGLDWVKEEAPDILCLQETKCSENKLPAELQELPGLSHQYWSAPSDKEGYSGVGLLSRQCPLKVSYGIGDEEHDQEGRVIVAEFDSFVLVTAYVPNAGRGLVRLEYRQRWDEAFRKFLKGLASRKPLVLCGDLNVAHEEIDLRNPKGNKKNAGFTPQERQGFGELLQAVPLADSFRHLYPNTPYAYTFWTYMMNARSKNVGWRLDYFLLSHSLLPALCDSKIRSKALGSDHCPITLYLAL
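Step 1: APE1 (0.75 nM) with compound, 15 min RT. Step 2: add 50 nM fluorophore/quencher THF duplex. Step 3: three fluorescence reads 60 s apart (525/598 nm); read 3 minus read 1 = reaction progress.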
* = called active by the depositor; i = inactive; u = inconclusive; x = no result shown; ! = a repeat was not active; [ ] = remark or other dose. Calls follow the shape of the dose curve; as a rule, active = well fitted curve in the direction sought with a large enough effect; inconclusive = small, poorly fitted or top-dose-only effect, or another doubt; inactive = no such curve, though single readings can be large; an effect the other way counts as inactive or inconclusive. Unless noted, % is scaled to controls: 0 for no effect and ±100 for the full control effect; potency is read from the fitted curve at half-maximal effect.

SMILES | FEN1 inh | WRN inhibitor | BLM inh | RECQ1 helicase | APE1 inh
COc1ccc(C(=O)c2cn(Cc3ccc(F)cc3)c3c(F)cc(F)cc3c2=O)cc1 | 89µM* | x | -3% | x | x
Oc1cc(O)c2c(c1)O[C@H](c1ccc(O)c(O)c1)[C@@H](O)C2 | 15% | x | -3% | u | 11µM*!
O=Cc1cc2ccccc2cc1O | 4% | x | x | x | x
O=C(O)C1Cc2ccccc2CN1C(=O)COc1ccc(Cl)cc1Cl (centres undefined) | -1% | -7%[11.6 µM] | -2% | i | u
COC(CC(=O)NNC(=S)Nc1ccccc1)OC | 14% | -1% | 1% | 14µM* | u
CC(C)C[C@@H](CN(C)N=O)N(C[C@H](Cc1ccccc1)N(CCc1ccccc1)N=O)N=O | 12% | -1% | -6% | 4µM* | 0%
CCOc1ccc(CNC(=O)c2cc3c(=O)n(Cc4cccs4)ccc3nc2C)cc1 | 1% | x | 5% | x | x
COc1c(CC=C(C)C)cc(C2CC(=O)c3c(O)cc(O)cc3O2)cc1CC=C(C)C (centres undefined) | u | -7% | -20% | -26% | -1%
Cc1ccc(N2C(=O)/C(=C/c3cccnc3)SC2=S)cc1 | 3% | 8% | 2% | i | 0%
COc1ccc(CN(CCC(c2ccc(F)cc2)C2CCOC(C)(C)C2)C(=O)c2ccco2)cc1 (centres undefined) | -9% | -10%[57.1 µM] | -7% | 25µM* | 10%
COc1ccc(-n2nc(C(=O)N3CCC(N4CCCCC4)CC3)c3c4ccccc4n(C)c3c2=O)cc1 | 89µM* | -7% | 3% | x | 18%
Cc1c(Cl)cccc1N1CC(C)(C)C1=O | 3% | -3% | 0% | 18µM* | -4%
COC(CC(=O)NNC(=S)Nc1ccc(Cl)cc1)OC | 2% | -9% | 1% | -2% | 0%
O=C(c1ccc2c(=O)n(CCc3ccccc3)c(=O)[nH]c2c1)N1CCN(c2ccccc2)CC1 | 0% | -2% | -5% | x | 14%
O=C(Cn1cc[n+](CC(=O)c2ccccc2)c1)c1ccccc1 | -22% | -4% | 0% | 22µM* | -1%
COc1ccccc1N1CCN(S(=O)(=O)c2c(C)sc3ncn(CC(=O)N(C)c4ccc(C(C)C)cc4)c(=O)c23)CC1 | 7% | x | -8% | x | x
O=C(O)CCc1ccc(-c2cccs2)n1CCC(=O)O | -1% | -3%[57.1 µM] | -3% | -9% | 14µM*
O=S1(=O)CCOC[C@H](c2ccccc2)N1Cc1ccc(Cl)cc1Cl | -27% | x | x | x | x
CCO[C@H]1OC(C(=O)N2CCN(Cc3ccc4c(c3)OCO4)CC2)=C[C@@H](c2cn(C(C)=O)c3ccccc23)[C@@H]1CCCO | -33% | -4% | -4% | 35µM* | 10%
C=N[C@@H](C(=O)N[C@@H]1C(=O)N2[C@@H]1SC(C)(C)[C@@H]2C(=O)O)c1ccccc1 | x | x | x | x | -1%
NNc1nc2c(Cl)c(Cl)ccc2s1 | u | u | -27% | -27% | 3.2µM*
Cc1cc(SCC(=O)N/N=C/c2ccc(O)c(O)c2)nc2ccccc12 | u | 79µM* | -25% | x | -13%
CCCCCCCCCCCNC(=O)c1ccoc1C | -22% | 50µM* | -11% | i | -7%
O=C(C=Cc1ccccc1)c1cc(Br)ccc1O | 2% | -18% | x | x | x
CN1CCc2nc3sc(C(=O)Nc4cccc(C#N)c4)c(N)c3cc2C1 | 40µM* | x | -6% | x | x
